In PubChem BioAssay (NCI):
This is part of a sample that, as a whole, favours compounds with a hit. Of some 79,000 tested, about 15% had one in any assay. Active and inactive are the calls of the source. No stated cut-off is given here; in the data, active means growth inhibition above about 70%; inactive means the rest.

Columns and labels:
[1] = NCI Yeast Anticancer Drug Screen. Data for the rad50 strain (AID 155);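 further: 0% = growth of vehicle-only cultures of the same strain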; details: S. cerevisiae rad50 strain growth inhibition; at 50.0 µM; stronger effect = higher value
Method in brief: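 Readout: growth inhibition relative to vehicle-treated cultures. Compound exposure was carried out in a genetically defined yeast strain deficient in DNA damage repair.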

[2] = NCI Yeast Anticancer Drug Screen. Data for the mec2-1 strain (AID 157); details: S. cerevisiae mec2-1 strain, at 50.0 µM, stronger effect = higher value
Method in brief: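 Test agents were screened against the mec2-1 yeast strain, with defined DNA repair or cell cycle alteration. Growth was scored as inhibition against vehicle-only controls.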

[3] = NCI Yeast Anticancer Drug Screen. Data for the sgs1 mgt1 strain (AID 161);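 further: 0% = growth of cultures given vehicle only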; details: S. cerevisiae sgs1 mgt1 strain, at 50.0 µM, stronger effect = higher value
Method in brief: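 Genetically altered yeast, compound exposure, growth inhibition relative to vehicle.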

[4] = NCI Yeast Anticancer Drug Screen. Data for the cln2 rad14 strain (AID 165);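 further: 0% = growth equal to vehicle treated cultures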; details: S. cerevisiae cln2 rad14 strain, at 50.0 µM, stronger effect = higher value
Method in brief: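 Growth of compound-exposed yeast (cln2 rad14 genotype) measured and expressed as inhibition relative to vehicle.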

[5] = NCI Yeast Anticancer Drug Screen. Data for the bub3 strain (AID 167); details: S. cerevisiae bub3 mutant strain, at 50.0 µM, stronger effect = higher value
Method in brief: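 Readout: yeast growth inhibition, expressed relative to vehicle-only wells. The test organism is a mutant strain from a panel with lesions in DNA repair or checkpoint genes.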

[6] = NCI Yeast Anticancer Drug Screen. Data for the mlh1 rad18 strain (AID 175); details: S. cerevisiae mlh1 rad18 strain growth inhibition; at 50.0 µM; stronger effect = higher value
Method in brief: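 In this whole-cell yeast screen, a strain with altered DNA damage repair is challenged with compound, and its growth is measured against matched vehicle-treated controls.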

Measured: growth inhibition

CC[As](=O)(O)c1ccc(OC)c(I)c1
inactive: [1] 1.75% | [2] -15.3% | [3] 18.3% | [4] -76.5% | [5] 4.35% | [6] 0.75%

CCOC(=O)C[Se]CC(=O)OCC
inactive: [1] -8.65% | [2] 11.2% | [3] 11.2% | [4] -14.2% | [5] 43.8% | [6] 28.3%

ClC1CC2CC1C1CNCC21 (stereo not drawn)
inactive: [1] -15.2% | [2] -14.6% | [3] -4.05% | [4] -15.8% | [5] -1.05% | [6] -21%

CCCc1ccc(CCN)cc1
inactive: [1] -8.55% | [2] -9% | [3] -15.1% | [4] -9.45% | [5] -2.3% | [6] -23.2%

CC(C)[C@@H]1ON1C(C)c1ccccc1 (stereo partly drawn)
inactive: [1] 21.3% | [2] -10.1% | [3] 25.8% | [4] 11.6% | [5] 27.4% | [6] 16%

N/C(=N\NC(=O)c1ccc([N+](=O)[O-])cc1)N[N+](=O)[O-]
inactive: [1] -11.1% | [2] -12.2% | [3] -3.65% | [4] 28.8% | [5] 11.2% | [6] 1.75%

NC(=O)c1cc([N+](=O)[O-])cc([N+](=O)[O-])c1N(CCCl)CCCl
inactive: [1] -3% | [2] -10.9% | [3] -15.4% | [4] -3.8% | [5] -8.95% | [6] -14.6%

[N-]=[N+]=CC(=O)C1(C(=O)C=[N+]=[N-])CC1
inactive: [1] -14.7% | [2] -11.2% | [3] -41% | [4] -18.1% | [5] -16.9% | [6] -27.1%

O=C1NC(=O)C(F)(n2cc(F)c(=O)[nH]c2=O)C(O)N1 (stereo not drawn)
inactive: [1] -47.8% | [2] -31.3% | [3] -10.2% | [4] -40% | [5] -13.4% | [6] -54.9%

NS(=O)(=O)c1cc(N(CCCl)CCCl)c([N+](=O)[O-])cc1[N+](=O)[O-]
inactive: [1] -72.8% | [2] -36.8% | [3] -12.5% | [4] 2.1% | [5] -16.1% | [6] -34.5%

Cc1cc(C)cc(OP(=O)(Oc2cc(C)cc(C)c2)Oc2cc(C)cc(C)c2)c1
inactive: [1] -13.3% | [2] -24.6% | [3] 5.45% | [4] -3.65% | [5] 1.7% | [6] -5.25%

CCCCCCCCCCC[CH2][Hg][Cl]
inactive: [1] 8.6% | [2] 3.15% | [3] 12.4% | [4] -18.6% | [5] -3.45% | [6] -3.1%

O=C(Nc1cccc(S(=O)(=O)F)c1)c1cccc([N+](=O)[O-])c1
active: [1] 96.5% | [2] 94.8% | [3] 98.5% | [4] 91.7% | [5] 95.6% | [6] 96.8%

O=C/C=C/c1ccco1
inactive: [1] 17.4% | [2] -14.3% | [3] -15.2% | [4] 14.2% | [5] -8.45% | [6] 31.8%

CN1CCN(c2cc3nsnc3c3nsnc23)CC1
inactive: [1] 0.3% | [2] -7.3% | [3] -15.1% | [4] 8.6% | [5] -12.7% | [6] 18.1%

Cc1cc(C)n(/C(N)=N/[N+](=O)[O-])n1
inactive: [1] -15.3% | [2] -18.9% | [3] 3.6% | [4] 12.6% | [5] 21.6% | [6] 15.2%

N#CCC(N)C(=O)O (stereo not drawn)
inactive: [1] 0.7% | [2] -11.1% | [3] -11.8% | [4] -34.4% | [5] -9.2% | [6] 8.65%

O=S(=O)(c1ccccc1)c1ccccc1
inactive: [1] -2.9% | [2] 1.55% | [3] 1.6% | [4] -8.05% | [5] 0.1% | [6] -37.9%

CN(C)C(=O)Oc1ccc(C2CCCN2C)cn1 (stereo not drawn)
inactive: [1] 3.95% | [2] 5.45% | [3] 3.75% | [4] -13.1% | [5] -6% | [6] -22.7%

NC(=O)c1cccc([As]=O)c1 (stereo not drawn)
inactive: [1] -11.4% | [2] 17.4% | [3] 13.8% | [4] -18.6% | [5] 0.85% | [6] -17.6%

CNC(=O)N1CN(c2ccccc2)C2(CCN(CCCC3(c4ccc(F)cc4)OCCO3)CC2)C1=O
inactive: [1] -16% | [2] -9.5% | [3] -4.4% | [4] -8.8% | [5] 8.3% | [6] 1.05%

CCCCCCCCCCCCCCCCCC(=O)[O][Pb]([CH3])([CH3])[CH3]
inactive: [1] 0.8% | [2] 0.5% | [3] 18.8% | [4] 21.6% | [5] 2.8% | [6] 13.1%

O=C(O)c1ccccc1N(CCO)CCCl
inactive: [1] -11.2% | [2] -10.4% | [3] -31.4% | [4] 21.6% | [5] -14% | [6] -22.8%

Cn1c(=O)oc(=O)c2ccccc21
inactive: [1] -0.45% | [2] -15.3% | [3] -17.4% | [4] -3.1% | [5] -27.4% | [6] 6.85%

CNC(=O)C(Cl)Cl
inactive: [1] 12.8% | [2] 4.85% | [3] 11.7% | [4] 0.95% | [5] -8.1% | [6] 6.15%

O=NN1CCCNCC1
inactive: [1] -4.2% | [2] -14.9% | [3] -4.65% | [4] -42.4% | [5] 15.4% | [6] 4.25%

O=[N+]([O-])c1ccc(/C=C/c2ccc(S(=O)(=O)F)cc2Cl)c(Cl)c1
inactive: [1] -13.2% | [2] -11.2% | [3] 0.75% | [4] -34.3% | [5] -6.7% | [6] -4.35%

O=c1ccc2cc3ccoc3c(O)c2o1
inactive: [1] 28.6% | [2] 0% | [3] 25.7% | [4] 30.6% | [5] 10.8% | [6] 18.2%

O=NNc1cccc(NN=O)n1
inactive: [1] 47.2% | [2] -22.8% | [3] -34.1% | [4] -2.75% | [5] -26.5% | [6] -3.15%

CC(=O)C(N)Cc1ccccc1 (stereo not drawn)
inactive: [1] 24.4% | [2] 17.2% | [3] 10% | [4] -26.6% | [5] 23.2% | [6] 15.2%

O=C(c1ccccc1)C1CN(C2CCCC2)C1c1ccccc1 (stereo not drawn)
inactive: [1] -10.2% | [2] 7.6% | [3] -1.55% | [4] -27.3% | [5] 10.4% | [6] 16.1%

CCC1C2Cc3ccc(O)cc3C1(CC)CCN2C (stereo not drawn)
inactive: [1] 10.6% | [2] -35.2% | [3] -42.5% | [4] -1.65% | [5] -77.2% | [6] -13.2%

Cc1cn([C@H]2CC3C(CON3C)O2)c(=O)[nH]c1=O (stereo partly drawn)
inactive: [1] 3.3% | [2] 7.55% | [3] 1.15% | [4] -3.55% | [5] -8.55% | [6] -37.4%

CCCCCC[n+]1noc(N)c1-c1ccc(-c2c(N)on[n+]2CCCCCC)cc1
inactive: [1] 17.6% | [2] -1.35% | [3] 26.1% | [4] 21.8% | [5] 16.2% | [6] 18.5%

O=CNc1ccccc1
inactive: [1] 18.6% | [2] 1.7% | [3] 0.85% | [4] 6.5% | [5] 7.65% | [6] 7.25%

COC(=O)CCc1ccc(NP(=O)(Oc2ccccc2)N(CCCl)CCCl)cc1 (stereo not drawn)
inactive: [1] 13.3% | [2] 20.2% | [3] 23.4% | [4] 35.8% | [5] 12.2% | [6] -8.55%

CCC(=O)c1ccc(N)cc1
inactive: [1] 7.95% | [2] 4.45% | [3] 2.15% | [4] -26.4% | [5] -4.8% | [6] 6.25%

C/C=C1/CN2CCC1CC2C(O)c1ccnc2ccc(OCCO)cc12 (stereo not drawn)
inactive: [1] -8.4% | [2] -13.2% | [3] -2.35% | [4] -9.35% | [5] -24.6% | [6] 24.9%
